Experimental data from PubChem BioAssay (NCATS).
Records with an inconclusive call do not appear. Values without a mark were called inactive. The source made the active and inactive calls. Calls come from the whole dose curve; as a rule, active = well fitted activation curve with a large enough effect in the repeat runs; inconclusive = weak or mixed curves; inactive = flat fitted curve, though single readings scatter.

Test: qHTS assay for small molecule agonists of the antioxidant response element (ARE) signaling pathway measured by Nrf2-dependant transcriptional activity (AID 720636); for activation: % of control where 0% means no effect
Conditions: ARE-luc HepG2, Nrf2 luciferase reporter, 16 h; series mostly up to 92.4 µM; activation: at the top concentration
Excerpt: National Center for Advancing Translational Sciences [NCATS] NIH Chemical Genomics Center [NCGC] U.S. Environmental Protection Agency [EPA] National Institutes of Environmental Health Sciences [NIEHS] National Toxicology Program [NTP] Assay Overview: The antioxidant response element (ARE) signaling pathway plays an important role in the cellular anti-oxidant defense. Exposure to stressors which are exogenous like ionizing radiations, chemicals, U-V light, and endogenous like cell signaling, metabolic processes or inflammation, reactive oxygen species (ROS), can induce oxidative stress in the cells. Oxidative stress has been implicated in the pathogenesis of a variety of diseases ranging from cancer to neurodegeneration. ARE-luc HepG2 cell line (Simmons et al., Current Chemical Genomics, 5:1-12, 2011) has been used for identifying the chemicals that induce oxidative stress. The cell line has an Nrf2-responsive luciferase reporter gene that has been engineered to measure Nrf2-dependant transcriptional activity.
Assay Protocol Summary: For measuring ARE induction; 2,000 ARE-luc HepG2 cells in 5 uL of assay medium containing 1% dialyzed FBS per well were dispensed into white wall/solid bottom 1536-well plates using a Flying Reagent Dispenser (FRD) (Aurora Discovery). The assay plates were incubated for 6 hr at 37 C to allow cell attachment to the well bottom, followed by the transfer of 23 nL compound or DMSO vehicle by a pin tool (Kalypsys). The plates were incubated for 16 hr at 37 C and 5% CO2, followed by the addition of 5 uL of ONE-GloTM luciferase reagent (Promega) into each well using FRD. After 30 min room temperature incubation, plates were read on a ViewLux plate reader (PerkinElmer).
Potency is the fitted concentration of half-maximal effect.

Structure (SMILES)	Potency	activation
COP(=O)(OC)OC=C(Cl)Cl	inactive	
COCC(=O)N(c1c(C)cccc1C)C(C)C(=O)OC (centres undefined)		0.264%
Oc1c(Br)cc(Br)cc1Br		1.2%
Cc1ccc(N=CN(C)C=Nc2ccc(C)cc2C)c(C)c1		-2.26%
C[C@H]1C(=O)O[C@@H]2CCN3CC=C(COC(=O)[C@](C)(O)[C@]1(C)O)[C@H]23		0.0015%
O=c1n(Cl)c(=O)n(Cl)c(=O)n1Cl		-0.0312%
Oc1ccc(Cl)cc1Sc1cc(Cl)ccc1O		-5.12%
C[C@@H]1C[C@@H]([C@H](O)CC2CC(=O)NC(=O)C2)C(=O)[C@@H](C)C1	inactive	
CC[n+]1c(-c2ccccc2)c2cc(N)ccc2c2ccc(N)cc21		-0.119%
CCCCCCCCCCCC[N+](C)(C)CCOc1ccccc1		-5.27%
N#Cc1nn(-c2c(Cl)cc(C(F)(F)F)cc2Cl)c(N)c1S(=O)C(F)(F)F (centres undefined)		-0.0416%
O=C(NC(=O)c1c(F)cccc1F)Nc1cc(Cl)c(OC(F)(F)C(F)C(F)(F)F)cc1Cl (centres undefined)		1.58%
CCCCCCCCCCCCCCCC[n+]1ccccc1		-4.93%
Oc1ccc(Cl)cc1Cc1cc(Cl)ccc1O	inactive	
CCCCCCCCC(=O)NCc1ccc(O)c(OC)c1		1.19%
C=CCOC(Cn1ccnc1)c1ccc(Cl)cc1Cl (centres undefined)	inactive	
CCC(=O)O[C@H]1CC[C@H]2[C@@H]3CCC4=CC(=O)CC[C@]4(C)[C@H]3CC[C@]12C		0.408%
CN(C)C(=S)SSC(=S)N(C)C	42.2 µM (active)	
CCNc1nc(Cl)nc(NCC)n1		0.362%
